High-throughput results from PubChem BioAssay.
Compounds with a hit are over-represented: about 3.3% of the library has one in this group of screens.
SIRT5 block: sirtuin-5 (human) deacylase inhibition; Q9NXA8; Purified SirT5, succinyl-peptide AMC, trypsin-coupled fluorescence; inhibition, % at 15 µM; 330,000 compounds, 1.1% hits; in the data active = inhibition above about 15%
Target sequence (Q9NXA8 whole entry, looked up): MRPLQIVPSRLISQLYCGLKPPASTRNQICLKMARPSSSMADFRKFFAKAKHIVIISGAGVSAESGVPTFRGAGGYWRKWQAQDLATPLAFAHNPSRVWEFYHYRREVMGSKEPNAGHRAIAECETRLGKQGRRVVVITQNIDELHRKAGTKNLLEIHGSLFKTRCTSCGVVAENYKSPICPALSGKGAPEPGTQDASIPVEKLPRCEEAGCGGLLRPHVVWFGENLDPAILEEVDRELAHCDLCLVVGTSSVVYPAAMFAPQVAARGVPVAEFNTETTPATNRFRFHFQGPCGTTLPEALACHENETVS
CASP6 VEID inh: blocks human caspase-6 cleavage activity | P55212 | purified caspase-6, Z-VEID-R110 cleavage fluorescence | inhibition, % at 12.5 µM | 350,000 compounds, 0.53% hits | AID 686996;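 active = mean inhibition across replicates at least about 35%, with every replicate also reaching that limit, limit read from the data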
INS-1E GSIS act: GLuc luminescence reporter in INS-1E cells, primary screen for activators of glucose-dependent secretion of insulin; INS-1E GLuc reporter insulin secretion, 2-3 h; activation, % at 16.6 µM; 370,000 compounds, 0.61% hits; AID 743287;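 active = lowest replicate activation of at least 40%, so every replicate reaches that level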
FGF22 binding: binders of recombinant human FGF22 by thermal shift | Q9HCT0 | SYPRO orange fluorescence; percent of sucrose octasulfate shift, DMSO zero | activity (Tm shift, normalised), % at 9.99 µM | 340,000 compounds, 1.5% hits | AID 651658;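 active = mean Tm shift, scaled 0 neutral to 100 positive control, at about 1.3% or above, every replicate too, limit read from the data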
Target sequence (Q9HCT0 whole entry, looked up): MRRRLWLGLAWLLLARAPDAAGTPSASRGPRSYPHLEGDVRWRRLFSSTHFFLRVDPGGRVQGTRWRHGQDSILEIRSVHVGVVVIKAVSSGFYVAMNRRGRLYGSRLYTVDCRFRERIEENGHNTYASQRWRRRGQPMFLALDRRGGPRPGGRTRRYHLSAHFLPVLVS
ERAP1 HTS inh: ERAP1 (human) enzyme inhibition | Q9NZ08 | recombinant ERAP1, Leu-AMC fluorescence, 60 min | inhibition, % at 10.7 µM | 340,000 compounds, 0.15% hits | AID 652197;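 active = mean replicate inhibition of at least 30%, or all replicates individually reaching that 30% level; inactive = mean below 30% and not every replicate reaching it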
Large screens that a line does not name were inactive.

COc1ccccc1NC(=O)N[C@@H]1CC[C@H](CCNC(=O)c2ccc3c(c2)OCO3)O[C@H]1CO	none
CO[C@H]1CN(C)C(=O)c2ccc(NC(=O)NC(C)C)cc2OC[C@@H](C)N(S(C)(=O)=O)C[C@@H]1C	none (no result: CASP6 VEID inh, ERAP1 HTS inh)
O=C(NCc1ccc(F)cc1)[C@@H]1[C@@H](CO)[C@@H]2Cn3c(cccc3=O)[C@H]1N2C(=O)c1cnccn1	none
C[C@@H]1CN([C@H](C)CO)S(=O)(=O)c2ccc(C#CC3(O)CCCC3)cc2O[C@@H]1CN(C)C(=O)c1ccncc1	none
CN(C)c1ccc(-c2cccc(C3CC=CC4C3C(=O)N(Cc3ccccc3)C4c3ccc(C(F)(F)F)cc3)c2)cc1 (centres undefined)	none (no result: SIRT5 block, CASP6 VEID inh, FGF22 binding, ERAP1 HTS inh)
O=C(Nc1ccc(-c2nnc3n2CCCCC3)cc1)c1cc2ccccc2o1	FGF22 binding 43.9
Cc1nc(S/C(=C\c2ccc(OCc3ccccc3Cl)cc2)C(=O)O)n[nH]1	none (no result: SIRT5 block, CASP6 VEID inh, FGF22 binding, ERAP1 HTS inh)
CCOC(=O)[C@]12Cc3c(cc(OC)c(OC)c3OC)[C@H]1N(C1CCCCC1)C(=O)c1cc(OC)ccc12	INS-1E GSIS act 178 (no result: ERAP1 HTS inh)
O=C(CSc1cccc[n+]1[O-])Nc1ccc(Cl)cc1F	CASP6 VEID inh 37.3
COc1ccc(CN(C(=O)Cn2nnc(-c3ccc(C)o3)n2)C(C(=O)NCC2CCCO2)c2ccco2)cc1 (centres undefined)	SIRT5 block 112.2
O=C(O)CN1C(=O)/C(=C/C=C/c2ccccc2)SC1=S	none
C[C@H](CO)N1C[C@H](C)[C@@H](CN(C)S(=O)(=O)c2ccc(Cl)cc2)Oc2c(NC(=O)c3nc4ccccc4s3)cccc2C1=O	none
CC(c1ccon1)N(C)Cc1c(C(=O)N(C)Cc2ccccc2)nc2ccccn12 (centres undefined)	FGF22 binding 43.1
C[C@H](CO)N1C[C@H](C)[C@H](CN(C)CC2CCOCC2)Oc2ncc(C#Cc3ccncc3)cc2C1=O	none (no result: INS-1E GSIS act)
COc1ccccc1-n1c(SCC(=O)O)nc2c(sc(=S)n2-c2ccc(Cl)c(C)c2)c1=O	none
C[C@@H]1CN([C@H](C)CO)C(=O)Cc2cc(NC(=O)c3ccncc3)ccc2O[C@H]1CN(C)CC1CC1	none
Cc1ccc(S(=O)(=O)Nc2ccc3c(c2)C(=O)N([C@H](C)CO)C[C@@H](C)[C@@H](CN(C)S(=O)(=O)c2ccccc2)OCCCC[C@@H](C)O3)cc1	SIRT5 block 21 (no result: FGF22 binding)
CCOC(=O)c1c(CS(=O)(=O)c2ccccc2)n(C)c2cc(Br)c(O)cc12	SIRT5 block 18 (no result: INS-1E GSIS act)
COCc1cn([C@@H]2C[C@@H]3O[C@H](CO)CC[C@@H]3O[C@@H]2CCc2ccc(-c3ccc(OC)cc3)cc2)nn1	none (no result: INS-1E GSIS act, FGF22 binding)
C=CCn1c(SCC(=O)N2CCCC2)nc2c([nH]c3ccccc32)c1=O	none
O=C(NCc1ccc2c(c1)OCO2)C(=O)NCC1OCCN1S(=O)(=O)c1ccc(Cl)cc1 (centres undefined)	SIRT5 block 22.2
CC(=O)C1=C(O)C(=O)N(Cc2cccnc2)C1c1ccc(C(C)C)cc1 (centres undefined)	FGF22 binding 43
CC(O)c1nc2ccccc2n1C1CCCCC1 (centres undefined)	INS-1E GSIS act 63 (no result: SIRT5 block, CASP6 VEID inh, FGF22 binding, ERAP1 HTS inh)
CC(=O)N(CCCCl)C(C#N)c1ccccc1 (centres undefined)	FGF22 binding 44
Cc1cc(C)c2c(c1)NC(C(=O)O)C1CC=CC21 (centres undefined)	SIRT5 block 18, CASP6 VEID inh 64
CCN(CC)C(=O)C(=O)c1cccn1-c1cccc(OC)c1C#N	FGF22 binding 45.2
COc1ccc(C(C#N)=Cc2ccc(OC)c(OC)c2)cc1	INS-1E GSIS act 80
CCCC(=O)Nc1ccc2c(c1)OC[C@H](C)N(Cc1ccccn1)C[C@@H](C)[C@@H](OC)CN(C)C2=O	none
O=C(CN1C(=O)c2ccccc2C1=O)Nc1cc([N+](=O)[O-])ccc1O	FGF22 binding 44
COc1ccc(C(=O)Nc2cc(C(=O)O)cc(C(=O)O)c2)cc1Cl	CASP6 VEID inh 82 (no result: FGF22 binding)
COc1ccc(S(=O)(=O)N(C)C[C@@H]2OCCCC[C@H](C)Oc3ccc(NS(=O)(=O)c4ccc(C)cc4)cc3C(=O)N([C@H](C)CO)C[C@H]2C)cc1	SIRT5 block 22
O=C(Nc1cc(F)ccc1F)N1CC(=O)N2[C@H](CO)[C@H](c3ccc(-c4ccc(F)cc4)cc3)[C@@H]2C1	none (no result: FGF22 binding)
O=[N+]([O-])c1cccc(S(=O)(=O)N/N=C\c2ccc3c(c2)OCO3)c1	SIRT5 block 20
CCC(C(=O)Nc1cc(Cl)ccc1OC)c1ccccc1 (centres undefined)	FGF22 binding 43.2
O=C(/C=C/c1cccs1)Nc1ccc([N+](=O)[O-])cc1	none (no result: SIRT5 block, CASP6 VEID inh, FGF22 binding, ERAP1 HTS inh)
C[C@@H]1CCCCO[C@H](CN(C)C(=O)c2ccccc2)[C@@H](C)CN([C@@H](C)CO)C(=O)c2cc(NC(=O)Nc3ccc(F)cc3)ccc2O1	none
Cc1ccc(S(=O)(=O)CCSC(=N)N)cc1	FGF22 binding 44
CCc1ccc(-c2cn3c(n2)SCC3)cc1	FGF22 binding 43
CCNC(=O)C[C@@H]1C=C[C@H](NS(=O)(=O)c2ccc(F)cc2)[C@H](CO)O1	none
COc1ccccc1NC(=O)N[C@H]1CC[C@H](CCNC(=O)c2ccc3c(c2)OCO3)O[C@@H]1CO	SIRT5 block 19
COc1ccc(CN2C[C@@H](C)[C@@H](OC)CN(C)C(=O)c3cc(NC(=O)C4CC4)ccc3OC[C@H]2C)cc1	none
Cc1nc(S/C(=C\c2ccc(-c3ccc(C(=O)O)c(Cl)c3)o2)C(=O)O)n[nH]1	SIRT5 block 27.6, CASP6 VEID inh 58.5
NNC(=O)COc1cccc(C(F)(F)F)c1	none
COc1ccc(S(=O)(=O)Nc2ccc3c(c2)C(=O)N([C@H](C)CO)C[C@@H](C)[C@@H](CN(C)C(=O)NC(C)C)O3)cc1	none (no result: SIRT5 block, CASP6 VEID inh, FGF22 binding, ERAP1 HTS inh)
CCC(=O)N1CC2(C1)CN(C(=O)c1ccccn1)[C@@H](CO)c1c2c2ccc(OC)cc2n1C	none
CCN1CCN(CC(=O)c2cc(Cl)ccc2Cl)CC1	FGF22 binding 43.2
O=C(NCCc1ccc(Cl)cc1)c1ccc2nc[nH]c2c1	FGF22 binding 43
COCCn1c(=S)[nH]c2sc3c(c2c1=O)CCCC3	INS-1E GSIS act 45
Cc1ccc(S(=O)(=O)NNC(=O)c2ccccc2-n2cccc2)cc1	none
Cc1cccc(C(=O)NNS(=O)(=O)c2ccccc2)c1O	FGF22 binding 43
O=C(CSc1nc2ccccc2c(=O)n1-c1ccc(F)cc1F)NC1CC1	FGF22 binding 43 (no result: SIRT5 block, INS-1E GSIS act)
COc1ccccc1-c1ccc([C@H]2[C@@H](CO)N3CCCCN(C(=O)c4ccncc4)C[C@H]23)cc1	none
CC1(C(=O)NS(=O)(=O)c2ccccc2Cl)CCN1C(=O)C1(c2ccccc2)CC1 (centres undefined)	none
